Sampled rows, rich in hits. Any-hit rate of the full collection: about 9.2%.
SMN2 splice enh = increases expression of the SMN2 splice variant | Potency, µM (top dose mostly 46.1 µM), for inactives: at the highest dose activity change, positive = activation, most hits filed as activators | HEK293 SMN2-luciferase splicing reporter, luminescence, 30-36 h | AID 1458 | 210,000 compounds, 2.8% hits; note: % of control where 0% means no effect; nearly all actives have a fitted effect of over 55% in size
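HEK293 cells carry an SMN2 minigene-luciferase reporter in which exon 7 inclusion puts luciferase in frame. Cells were seeded at 2000 cells/well, attached for 10-12 hours, then exposed to compounds for 30-36 hours at 37C before ONE-Glo luminescence.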
ELG1 repair inh = ELG1-dependent DNA repair inhibition; HEK293T ELG1-luciferase reporter, luminescence, 16 h; DNA damage induced by 5-fluorouridine; 330,000 compounds, 2.3% hits; Potency, µM (titrated, usually from 46.1 µM), inactives show at the highest dose activity change, negative = inhibition, actives largely listed as inhibitors; note: % is set by controls: 0 for no effect and ±100 for the full control effect; nearly all actives have a fitted effect of over 55% in size
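Reporter activity after DNA damage by 5-fluorouridine is monitored. Compound-treated cells incubate 16 hr at 37 °C, then ONE-Glo is added for 30 min before luminescence reading.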
Rab9 promoter act = Rab9 promoter activation; 320,000 compounds, 2.8% hits; AID 485297; Huh7 Rab9 promoter-luciferase reporter, luminescence, 24 h; Potency, µM (series often up to 9.22 µM), without a hit: at the top dose activation, negative = inhibition, hits mostly activators; note: % of control where 0% means no effect; nearly all actives have a fitted effect of over 60% in size
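Huh7 cells stably carrying a Rab9 promoter-luciferase reporter, 1500 cells per well in OP-MEM I with 10% FBS, treated with compound 24 hours at 37C. Luciferase activity read by luminescence after 10 minutes with Amplite reagent.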
NPC1 prom act = activates the NPC1 promoter | Huh7 NPC1 promoter luciferase reporter, 24 h | 320,000 compounds, 2.4% hits | Potency, µM (doses to about 9.22 µM), for the others: at the top dose activation, most hits filed as activators | AID 485313; note: % of control where 0% means no effect; nearly all actives have a fitted effect of over 60% in size
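Luminescence read-out of NPC1 promoter-driven luciferase in stably transfected Huh7 cells; compounds delivered in DMSO and left 24 h at 37C, 5% CO2, qHTS titration format.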
FLuc counter = counter-screen for miR-21 project: firefly luciferase inhibitors or activators; purified FLuc, Km substrates, luminescence inhibition; 360,000 compounds, 6.9% hits; P08659; Potency, µM (top dose mostly 57.5 µM), for the others: top-dose activity change, negative = inhibition, most hits filed as inhibitors;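 note: plate controls were vehicle for no effect and reference inhibitor for full effect; nearly all actives have a fitted effect of over 55% in size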
Target sequence (P08659 whole entry, looked up): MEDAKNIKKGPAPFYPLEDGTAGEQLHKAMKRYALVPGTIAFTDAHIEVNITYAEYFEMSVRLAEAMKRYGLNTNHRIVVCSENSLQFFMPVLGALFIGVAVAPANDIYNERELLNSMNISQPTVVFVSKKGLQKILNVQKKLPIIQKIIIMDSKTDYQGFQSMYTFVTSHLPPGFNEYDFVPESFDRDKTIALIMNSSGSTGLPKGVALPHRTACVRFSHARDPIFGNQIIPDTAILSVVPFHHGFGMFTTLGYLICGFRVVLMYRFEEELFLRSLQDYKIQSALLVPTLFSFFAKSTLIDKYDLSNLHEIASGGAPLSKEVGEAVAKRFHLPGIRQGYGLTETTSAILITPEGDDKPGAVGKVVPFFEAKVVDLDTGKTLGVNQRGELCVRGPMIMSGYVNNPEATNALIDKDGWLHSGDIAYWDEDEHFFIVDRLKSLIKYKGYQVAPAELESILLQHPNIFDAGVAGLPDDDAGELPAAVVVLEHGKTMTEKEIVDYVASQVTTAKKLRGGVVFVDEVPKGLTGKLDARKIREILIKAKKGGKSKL
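Biochemical qHTS of compounds, final roughly 60 µM downward over six points, against 10 nM purified firefly luciferase using Km concentrations of substrates (10 uM D-luciferin, 10 uM ATP) in Tris acetate pH 7.5 buffer; luminescence output.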
ELG1 genotox = induces genotoxicity in HEK293T cells with luciferase-tagged ELG1. HEK293T ELG1-luciferase reporter, luminescence, 16 h. Potency, µM (series often up to 46 µM), inactives show top-dose activity change, positive = activation, hits mostly activators. 330,000 compounds, 1.3% hits; note: % of control where 0% means no effect; nearly all actives have a fitted effect of over 60% in size
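16 hr compound incubation (37 °C, 5% CO2) of HEK293T cells carrying luciferase-tagged ELG1; luciferase then measured by ONE-Glo luminescence after 30 min at RT.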
Starred values were filed as active, the others as inactive; [ ] = dose if it differs, or a comment. Calls come from the whole dose curve; as a rule, active = well fitted curve in the direction sought with a large enough effect; inconclusive = small, poorly fitted or top-dose-only effect, or another doubt; inactive = no such curve, though single readings can be large; an effect the other way counts as inactive or inconclusive. Potency is the fitted concentration of half-maximal effect.

CCN(CC)c1ccc(C(=O)NNC(=O)CCl)cc1 was read as SMN2 splice enh 26%, ELG1 repair inh 13%, Rab9 promoter act -10%, NPC1 prom act -14%, FLuc counter -13% and ELG1 genotox 6%.
For Cc1nc(NC(=O)c2ccccc2)sc1-c1csc(Nc2ccc(Cl)cc2Cl)n1 the results were SMN2 splice enh 4%, ELG1 repair inh inconclusive, Rab9 promoter act -1%, NPC1 prom act 0%, FLuc counter 9.5µM* and ELG1 genotox -1%.
`COc1cccc2oc3cc(C#Cc4ccccn4)ccc3c(=O)c12` gave ELG1 repair inh inconclusive, Rab9 promoter act 3.2µM*, NPC1 prom act 2.5µM*, FLuc counter 4.8µM* and ELG1 genotox 19%.
Screening Brc1cccc(-c2nnco2)c1 returned SMN2 splice enh 9%, ELG1 repair inh -3%, Rab9 promoter act -8%, NPC1 prom act 1%, FLuc counter 0% and ELG1 genotox 0%.
Screening O=C(Nc1nc(-c2cc(F)ccc2F)cs1)C1=NN(c2ccccc2)C(=O)CC1 returned SMN2 splice enh -15%, ELG1 repair inh inconclusive, Rab9 promoter act 2%, NPC1 prom act -2%, FLuc counter inconclusive and ELG1 genotox -4%.
Screening S=C(Nc1cccnc1)Nc1cccc2cnccc12 returned SMN2 splice enh -27%, ELG1 repair inh -17%, Rab9 promoter act 10%, NPC1 prom act -5%, FLuc counter inconclusive and ELG1 genotox -14%.
For COc1ccc2occ(C(=O)c3ccc(N)cc3)c2c1 the results were ELG1 repair inh inconclusive, Rab9 promoter act 0.63µM*, NPC1 prom act 1.4µM*, FLuc counter 6µM* and ELG1 genotox inconclusive.
CC(=O)Nc1ccc(N2CCCCC2)cc1 was read as SMN2 splice enh -10%, ELG1 repair inh 12%, Rab9 promoter act 10%, NPC1 prom act 13%, FLuc counter -14% and ELG1 genotox 7%.
Screening Cc1ccc(NC(=O)c2ccccc2C(=O)O)cc1C returned SMN2 splice enh -5%[9.22 µM].
Screening CC(=O)c1sc(N/N=C\c2ccccc2O)nc1C returned SMN2 splice enh inconclusive, ELG1 repair inh inconclusive, Rab9 promoter act inconclusive, NPC1 prom act inconclusive, FLuc counter 3.4µM* and ELG1 genotox 6.5µM*.
For Cc1onc(C(=O)Nc2sc3c(c2C#N)CCCC3)c1[N+](=O)[O-] the results were ELG1 repair inh -3%, Rab9 promoter act inconclusive, NPC1 prom act 3%, FLuc counter 13µM* and ELG1 genotox 7%.
For COc1ccc(-c2cc(-c3nnc(COC(=O)C4CC4C)o3)c3ccccc3n2)cc1OC (stereo unspecified) the results were SMN2 splice enh -2%, ELG1 repair inh 9.2µM*, Rab9 promoter act 0%, NPC1 prom act -1%, FLuc counter inconclusive and ELG1 genotox -3%.
For O=C(Nc1ccc([N+](=O)[O-])cc1)Nn1cnnc1 the results were ELG1 repair inh 7%, Rab9 promoter act 1%, NPC1 prom act -1%, FLuc counter 2% and ELG1 genotox -3%.
O=C(Nc1sc2c(c1C(=O)O)CCCC2)c1cccc(Cl)c1 was read as ELG1 repair inh inconclusive, Rab9 promoter act inconclusive, NPC1 prom act inconclusive, FLuc counter 24µM* and ELG1 genotox -2%.
Screening CCCCN(CC)S(=O)(=O)c1ccc2c(c1)n(C)c(=O)c(=O)n2C returned ELG1 repair inh 3%, Rab9 promoter act -1%, NPC1 prom act 2%, FLuc counter 1% and ELG1 genotox -2%.
Screening Cc1ccccc1NC(=O)c1cnc2ccccn2c1=O returned SMN2 splice enh inconclusive, ELG1 repair inh inconclusive, Rab9 promoter act 0.79µM*, NPC1 prom act inconclusive, FLuc counter 0.76µM* and ELG1 genotox inconclusive.
Screening O=c1oc(-c2ccc(Br)cc2)nc2ccccc12 returned ELG1 repair inh inconclusive, Rab9 promoter act 3.2µM*, NPC1 prom act 2.2µM*, FLuc counter inconclusive and ELG1 genotox inconclusive.
`O=C(COC(=O)CNC(=O)C1CCCCC1)Nc1ccccc1Cl` gave ELG1 repair inh inconclusive, Rab9 promoter act -6%, NPC1 prom act 1%, FLuc counter 5% and ELG1 genotox -2%.
Screening COc1ccc(Nc2nc(OC)nc(OC)n2)cc1 returned ELG1 repair inh inconclusive, Rab9 promoter act 11%, NPC1 prom act -5%, FLuc counter -6% and ELG1 genotox 11%.
C=CCn1c2ccccc2c2nn(C)c(=S)nc21 was read as ELG1 repair inh -5%, Rab9 promoter act 3%, NPC1 prom act 2%, FLuc counter -6% and ELG1 genotox -2%.
For Cn1cccc1-c1cc(C(=O)N/N=C/c2ccccc2Cl)[nH]n1 the results were ELG1 repair inh inconclusive, Rab9 promoter act inconclusive, NPC1 prom act inconclusive, FLuc counter 19µM* and ELG1 genotox inconclusive.
`CC1(C)Cc2nc3oc4c(SCC(N)=O)ncnc4c3cc2CO1` gave ELG1 repair inh 2%, Rab9 promoter act 13%, NPC1 prom act 9%, FLuc counter inconclusive and ELG1 genotox 3%.
Screening CC1=NN(c2ccccc2)C(=O)/C1=C/C=C/c1ccc(N(C)C)cc1 returned SMN2 splice enh -19%, ELG1 repair inh 0%, Rab9 promoter act 6%, NPC1 prom act 2%, FLuc counter 4.8µM* and ELG1 genotox -8%.
`CCCCN(C)CCCNC(=O)c1cc(=O)[nH]c2ccc(S(=O)(=O)N3CCCCC3)cc12` gave FLuc counter -3%.
CC(=O)Nc1ccc(/C=C/C(=O)c2ccc3c(c2)OCCO3)cc1 was read as ELG1 repair inh 8%, Rab9 promoter act 8%, NPC1 prom act -1%, FLuc counter 6.7µM* and ELG1 genotox 17%.
Screening O=C(O)C1Cc2c([nH]c3ccccc23)C(c2coc3ccccc3c2=O)N1 (stereo unspecified) returned SMN2 splice enh -4%.
`COc1cccc(NC(=O)CCS(=O)(=O)c2ccc3c(c2)oc(=O)n3C)c1` gave ELG1 repair inh -1%, Rab9 promoter act -1%, NPC1 prom act -4%, FLuc counter 0% and ELG1 genotox 0%.

Screening results: PubChem, National Center for Advancing Translational Sciences (NCATS)
